# From the antibiotic and cytotoxicity screens of Wong et al. (2023)
# The campaign covered roughly 39,000 compounds. About 1,500 (3.8%) were called active. The full list was thinned out, with actives kept by preference.
# Test system: HSkMC (human skeletal muscle cells)
# Assay: cytotoxicity call (relative viability < 0.9)
# Conditions: 10 µM
row,SMILES,cytotoxicity call
1,Cc1cccc(-n2cc(CN)cn2)c1,inactive
2,COc1ccc(S(=O)(=O)N(C)C[C@@H]2Oc3ccc(NC(=O)c4ccncc4)cc3C(=O)N([C@@H](C)CO)C[C@H]2C)cc1,inactive
3,COc1ccc(NC(=O)N(C)C[C@@H]2Oc3ccc(NS(=O)(=O)c4c(C)noc4C)cc3C(=O)N([C@@H](C)CO)C[C@@H]2C)cc1,inactive
4,COc1ccc(CN(C)C[C@H]2Oc3ccc(NC(=O)Nc4ccc(C(F)(F)F)cc4)cc3CC(=O)N([C@@H](C)CO)C[C@@H]2C)cc1,inactive
5,CO[C@H]1/C=C\C=C(/C)C(=O)NC2=CC(=O)C=C(C2=O)[C@H](OC)[C@@H](C)C[C@H](OC)[C@H](O)[C@@H](C)/C=C(\C)[C@@H]1OC(N)=O,inactive
6,C[C@H]1CN([C@@H](C)CO)C(=O)c2cc(NC(=O)CCCN(C)C)ccc2O[C@H]1CN(C)C(=O)NC1CCCCC1,inactive
7,C[C@@H]1CCCCO[C@H](CN(C)C(=O)Nc2cccc3ccccc23)[C@H](C)CN([C@H](C)CO)C(=O)c2cc(NS(=O)(=O)c3cccs3)ccc2O1,active
8,C[C@@H]1CN([C@@H](C)CO)C(=O)Cc2cc(NC(=O)Cn3cnnn3)ccc2O[C@@H]1CN(C)CC1CC1,inactive
9,CCCN(C)C[C@H]1OCCCC[C@@H](C)Oc2ccc(NC(=O)Nc3ccc(F)cc3)cc2C(=O)N([C@@H](C)CO)C[C@H]1C,inactive
10,Cc1cc(C)n2nc(N)nc2n1,inactive
11,C[C@H](CO)N1C[C@H](C)[C@@H](CN(C)C(=O)Nc2cccc3ccccc23)Oc2ccc(NC(=O)Nc3ccccc3)cc2CC1=O,active
12,C[C@H]1CN([C@@H](C)CO)C(=O)Cc2cc(NC(=O)Nc3ccccc3)ccc2O[C@H]1CN(C)Cc1ccc(Oc2ccccc2)cc1,active
13,C[C@H]1CCCCO[C@H](CN(C)Cc2ccc(C(F)(F)F)cc2)[C@@H](C)CN([C@@H](C)CO)C(=O)c2cc(NC(=O)C3CCCCC3)ccc2O1,inactive
14,CC(C)NC(=O)N(C)C[C@@H]1Oc2c(NS(=O)(=O)c3cn(C)cn3)cccc2C(=O)N([C@@H](C)CO)C[C@@H]1C,inactive
15,C[C@@H]1CCCCO[C@@H](CN(C)C(=O)NC2CCCCC2)[C@@H](C)CN([C@H](C)CO)C(=O)c2cc(NC(=O)Nc3ccc(C(F)(F)F)cc3)ccc2O1,active
16,CN1C(=O)COc2cc(N)ccc21,inactive
17,COc1ccc2c3c([nH]c2c1)[C@@H](CO)N(C[C@]13CCN(CC1)CC1CCCCC1)C(=O)Nc1cccc(c1)F,active
18,Cc1ccc(S(=O)(=O)Nc2ccc3c(c2)C(=O)N([C@H](C)CO)C[C@H](C)[C@H](CN(C)Cc2ccc(Cl)c(Cl)c2)O3)cc1,active

row,SMILES,cytotoxicity call
1,C[C@@H]1CCCCO[C@@H](CN(C)Cc2ccc(C(F)(F)F)cc2)[C@@H](C)CN([C@H](C)CO)C(=O)c2cc(NC(=O)Nc3ccc(C(F)(F)F)cc3)ccc2O1,inactive
2,C[C@@H]1CN([C@H](C)CO)C(=O)Cc2cc(NS(=O)(=O)c3ccccc3)ccc2O[C@@H]1CN(C)Cc1ccc(-c2ccccc2)cc1,inactive
3,C[C@H](CO)N1C[C@H](C)[C@H](CN(C)CC2CCCCC2)OCCCC[C@H](C)Oc2ccc(NC(=O)Nc3ccc(C(F)(F)F)cc3)cc2C1=O,active
4,COC(=O)c1ccc(Cn2cc(C(=O)NO)nn2)o1,inactive
5,O=C(C[C@H]1CC[C@@H]2[C@H](COC[C@H](O)CN2C(=O)Nc2ccc(Cl)c(Cl)c2)O1)NCc1ccc(Cl)c(Cl)c1,inactive
6,Cc1ccc(S(=O)(=O)N(C)C[C@H]2OCCCC[C@@H](C)Oc3ccc(NC(=O)CCC(F)(F)F)cc3C(=O)N([C@H](C)CO)C[C@H]2C)cc1,inactive
7,CCS(=O)(=O)Nc1ccc2c(c1)C(=O)N(C)[C@H]1CC[C@@H](CC(=O)N[C@H]3CCN(Cc4ccccc4)C3)O[C@@H]1CO2,inactive
8,COc1ccc(C#Cc2ccc3c(c2)[C@]2(C(=O)N3)[C@H](C(=O)Nc3nc4ccccc4s3)[C@H]3C(=O)O[C@H](c4ccccc4)[C@H](c4ccccc4)N3[C@@H]2c2ccc(O)cc2)cc1,inactive
9,C[C@H]1CCCCO[C@H](CN(C)C(=O)NC2CCCCC2)[C@@H](C)CN([C@@H](C)CO)C(=O)c2cc(NS(=O)(=O)c3cccs3)ccc2O1,inactive
10,O=C(Nc1ccc(C(F)(F)F)cc1)Nc1ccc2c(c1)[C@@H]1C[C@@H](CC(=O)N3CCc4ccccc4C3)O[C@H](CO)[C@@H]1O2,inactive
11,COCCNC(=O)C[C@H]1CC[C@@H]2[C@H](COC[C@H](O)CN2C(=O)Nc2ccc3c(c2)OCO3)O1,inactive
12,Cc1noc(C)c1S(=O)(=O)Nc1ccc2c(c1)C(=O)N([C@H](C)CO)C[C@H](C)[C@H](CN(C)C(=O)Nc1ccc3c(c1)OCO3)O2,inactive
13,C[C@@H]1CN([C@@H](C)CO)C(=O)c2cc(NC(=O)CCC(F)(F)F)ccc2O[C@@H](C)CCCCO[C@@H]1CN(C)S(=O)(=O)c1ccc(F)cc1,inactive
14,C[C@H]1CCCCO[C@@H](CN(C)CC2CCCCC2)[C@@H](C)CN([C@@H](C)CO)C(=O)c2cc(NC(=O)Nc3ccc(C(F)(F)F)cc3)ccc2O1,active
15,COc1ccc(S(=O)(=O)Nc2ccc3c(c2)C(=O)N([C@@H](C)CO)C[C@@H](C)[C@@H](CN(C)Cc2ccc(C(F)(F)F)cc2)OCCCC[C@@H](C)O3)cc1,inactive
16,Cc1cccc(S(=O)(=O)N2C[C@@H](O)COC[C@@H]3O[C@H](CC(=O)NCCCN4CCOCC4)CC[C@H]32)c1,inactive
17,O=C(NCC[C@@H]1CC[C@H](NS(=O)(=O)c2cccc(F)c2)[C@H](CO)O1)C1CC1,inactive
18,C[C@@H]1CN([C@@H](C)CO)C(=O)c2cccc(NC(=O)Nc3cccc4ccccc34)c2O[C@@H]1CN(C)S(=O)(=O)c1ccc(Cl)cc1,inactive
